# Data as given in PubChem BioAssay (NCATS).
# Results filed as inconclusive are left out. Where a call stands in place of a potency, no number is given. A number with no mark means an inactive call. The source made the active and inactive calls. Calls come from the whole dose curve; as a rule, active = well fitted curve in the direction sought with a large enough effect; inconclusive = small, poorly fitted or top-dose-only effect, or another doubt; inactive = no such curve, though single readings can be large; an effect the other way counts as inactive or inconclusive. *1 amine or outer side, *2 acyl side, *3 side chain or, on linkers, in order; H or OH if unused. Where a SMILES comes first, the peptide text is derived from it. Bridges are numbered along the chain shown (N, C = ends). [ ]: non-standard residue; d: D form. The star is where a group is joined. pTerphenylCO(4''-OnC5H11) = CCCCCOc1ccc(-c2ccc(-c3ccc(C(=O)*)cc3)cc2)cc1; Orn(4R-OH,5R-OH) = O=C([C@H](C[C@@H](O)[C@@H](O)N[*:3])N[*:1])[*:2]; hTyr(3S-OH,4S-OH) = N[C@H](C(=O)O)[C@H](O)[C@@H](O)c1ccc(O)cc1; Pro(3S-OH,4S-Me) = C[C@H]1CN[C@H](C(=O)O)[C@H]1O; Hyp = O=C(O)[C@@H]1C[C@@H](O)CN1
# Experiments:
# [1] = P-glycoprotein substrates identified in KB-3-1 adenocarcinoma cell line, qHTS therapeutic library screen (AID 1346986); note: nearly all actives have a fitted effect of over 60% in size;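 note: potency is for cytotoxicity meaning loss of cell viability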
# Procedure, shortened: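 Compounds were tested in dose-response against KB-3-1 and KB-8-5-11 cells at 37 degree C for 72 h, and viability was measured by luminescence. AC50 values came from curve fitting with class-based activity calls.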
# [2] = P-glycoprotein substrates identified in KB-8-5-11 adenocarcinoma cell line, qHTS therapeutic library screen (AID 1346987); note: nearly all actives have a fitted effect of over 65% in size; for activity change, negative = cytotoxicity: series mostly up to about 44 µM
# Procedure, shortened: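 KB-8-5-11: colchicine-selected sub-line of KB-3-1 over-expressing P-gp; assay medium lacked colchicine. 72 h drug exposure at 37 degree C, CellTiter-Glo.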
# Potency is the fitted concentration of half-maximal effect.
structure (smiles),measurement,setting,value
CN1CCN(c2ccc(-c3cccc(CN4CCOCC4)c3)cc2NC(=O)c2c[nH]c(=O)cc2C(F)(F)F)CC1,Potency,[1],inactive
same,Potency,[2],inactive
Cn1ncc(Cl)c1-c1cc(C(=O)N[C@H](CN)Cc2ccc(F)c(F)c2)oc1Cl,Potency,[1],11.6 µM (active)
same,Potency,[2],16.4 µM (active)
CC(=O)O[C@H]1CC[C@]2(C)[C@H]3CC[C@]4(C)Oc5oc(C)cc(=O)c5C[C@H]4[C@]3(C)CC[C@H]2C1(C)C,Potency,[1],inactive
same,Potency,[2],inactive
CC1(C)CC[C@]2(C(=O)O[C@@H]3O[C@H](CO)[C@@H](O)[C@H](O)[C@H]3O)CC[C@]3(C)C(=CCC4[C@@]5(C)CC[C@H](O[C@@H]6O[C@H](C(=O)O)[C@H](O)[C@H](O)[C@H]6O)C(C)(C)C5CC[C@]43C)[C@@H]2C1 (stereo partly specified),Potency,[1],inactive
same,Potency,[2],inactive
CCNC(=O)C#Cc1ccc2c(C(=Nc3ccc(CN(C)C)cc3)c3ccccc3)c(O)[nH]c2c1,Potency,[1],0.0517 µM (active)
same,Potency,[2],0.651 µM (active)
CN(C)c1cccc(Oc2cnc(Nc3cccc(O)c3)nc2)c1,Potency,[1],inactive
same,Potency,[2],inactive
CN1c2c(nc(N)[nH]c2=O)NC[C@@H]1CNc1ccc(C(=O)N[C@@H](CCC(=O)O)C(=O)O)cc1,Potency,[1],inactive
same,Potency,[2],inactive
COc1ccc(C2=NC(c3ccc(Cl)cc3)C(c3ccc(Cl)cc3)N2C(=O)N2CCNC(=O)C2)c(OC(C)C)c1 (stereo unspecified),Potency,[1],inactive
same,Potency,[2],inactive
O=C(Nc1ccccc1C(=O)Nc1ccc(CCO)cc1)c1ccc([N+](=O)[O-])cc1,Potency,[1],inactive
same,Potency,[2],inactive
CC(CCC1(O)OC2CC3C4CC=C5C[C@@H](O[C@@H]6O[C@H](CO)[C@@H](O[C@@H]7O[C@@H](C)[C@H](O)[C@@H](O)[C@H]7O)[C@H](O)[C@H]6O[C@@H]6O[C@@H](C)[C@H](O)[C@@H](O)[C@H]6O)CC[C@]5(C)C4CC[C@]3(C)[C@@]2(O)[C@@H]1C)CO[C@@H]1O[C@H](CO)[C@@H](O)[C@H](O)[C@H]1O (stereo partly specified),outcome,[1],inactive [at 9.29 µM]
same,"activity change, negative = cytotoxicity",[2],-2.5% [at 9.29 µM]
CC(=O)Nc1nc(C)c(-c2nc(N3CCCC(O)C3)no2)s1 (stereo unspecified),Potency,[1],13 µM (active)
same,Potency,[2],18.4 µM (active)
CCN(Cc1cc(Nc2nc(C)cn3c(-c4cn[nH]c4)cnc23)sn1)C(C)(C)CO,Potency,[1],0.0103 µM (active)
same,Potency,[2],0.411 µM (active)
COc1ccc(CN2CCN(CCCSc3cc(C(C)(C)C)c(O)c(C(C)(C)C)c3)CC2)c(OC)c1OC,outcome,[1],inactive [at 9.29 µM]
same,"activity change, negative = cytotoxicity",[2],-16.1% [at 9.29 µM]
C=C(COC(=O)C(O)C(O)CN)C12OC1C1(C)C(=CC2=O)C(O)C(O)CC1C (stereo unspecified),Potency,[1],inactive
same,Potency,[2],inactive
CC1(C)CC[C@]2(C(=O)O)[C@H](O)C[C@]3(C)C(=CCC4[C@@]5(C)CC[C@H](O[C@@H]6O[C@H](CO[C@@H]7OC[C@H](O)[C@H](O)[C@H]7O[C@@H]7OC[C@H](O)[C@H](O)[C@H]7O)[C@@H](O)[C@H](O)[C@H]6O)C(C)(C)C5CC[C@]43C)[C@@H]2C1 (stereo partly specified),outcome,[1],inactive [at 9.29 µM]
same,outcome,[2],inactive [at 9.29 µM]
C[C@@H]1O[C@@H](O[C@H]2[C@@H]3C=CO[C@@H](O[C@@H]4O[C@H](CO)[C@@H](O)[C@H](O)[C@H]4O)[C@@H]3[C@@]3(CO)O[C@@H]23)[C@H](O)[C@H](OC(=O)/C=C/c2ccccc2)[C@H]1O,Potency,[1],inactive
same,Potency,[2],inactive
CC1(C)CC[C@]23CO[C@@]4(CCC5[C@@]6(C)CC[C@H](O[C@@H]7OC[C@H](O[C@@H]8O[C@H](CO)[C@@H](O)[C@H](O)[C@H]8O[C@@H]8OC[C@@H](O)[C@H](O)[C@H]8O)[C@H](O)[C@H]7O)[C@@](C)(CO)C6CC[C@@]5(C)[C@]4(C)CC2=O)[C@@H]3C1 (stereo partly specified),outcome,[1],inactive [at 9.29 µM]
same,"activity change, negative = cytotoxicity",[2],-22.9% [at 9.29 µM]
CN(CC1COCCO1)S(=O)(=O)Nc1ccc2ccc3ncc(-c4cnn(C)c4)cc3c(=O)c2c1 (stereo unspecified),Potency,[1],11.6 µM (active)
same,Potency,[2],14.6 µM (active)
CO[C@@H]1[C@H](O)CCC2(CO2)[C@H]1[C@@]1(C)O[C@@H]1CC=C(C)C (stereo partly specified),Potency,[1],inactive
same,Potency,[2],inactive
CC#CCn1c(N2CCCC(N)C2)nc2c1c(=O)n(Cc1nc(C)c3ccccc3n1)c(=O)n2C (stereo unspecified),Potency,[1],inactive
same,Potency,[2],inactive
C=C1C(=O)O[C@@H]2C[C@]3(C)[C@@H](CCC(C)O)[C@@H]3C[C@H]12 (stereo partly specified),Potency,[1],inactive
same,Potency,[2],inactive
CC(C)n1nc(C#Cc2ccccc2)c2c(N)ncnc21,Potency,[1],14.6 µM (active)
same,Potency,[2],16.4 µM (active)
C=C1C(=O)O[C@@H]2/C=C(\CO)CC/C=C(\CO)[C@H](OC(C)=O)C(OC(=O)C(C)CC)C12 (stereo partly specified),Potency,[1],inactive
same,Potency,[2],inactive
O=C(/C=C/c1ccccc1O)O[C@@H]1O[C@H](CO)[C@@H](O)[C@H](O)[C@H]1O,Potency,[1],inactive
same,Potency,[2],inactive
CC1OC2OC(=O)C3(C)CC4C5(CO5)C5=CC(=O)OC(C)(C)C5=CC(=O)C4(C)C(C1=O)C23 (stereo unspecified),Potency,[1],inactive
same,Potency,[2],inactive
C=C1C(=O)OC2CC3(C)C(O)C(=O)C=C(C)C3CC12 (stereo unspecified),Potency,[1],inactive
same,Potency,[2],inactive
Cc1nc(C(=O)N2CCC[C@H]2Cc2nnc(-c3ccccc3)o2)c(-c2ccccc2F)s1,Potency,[1],inactive
same,Potency,[2],inactive
NC(=O)c1cccc2[nH]c(-c3ccc(C4CCCN4)cc3F)nc12 (stereo unspecified),Potency,[1],inactive
same,Potency,[2],inactive
Nc1nc2c(nc(Br)n2[C@@H]2O[C@@H]3COP(=O)(O)O[C@H]3[C@H]2O)c(=O)[nH]1,Potency,[1],inactive
same,Potency,[2],inactive
COc1ccc(S(=O)(=O)N2CCC[C@H]2C(=O)Nc2cc(C)cc(C)c2)cc1,Potency,[1],inactive
same,Potency,[2],inactive
CCC(C)C(=O)OC12C(OC(C)=O)C(C)C3(O)C(C=C(CO)CC4(O)C(=O)C(C)=CC43)C1C2(C)C (stereo unspecified),Potency,[1],inactive
same,Potency,[2],inactive
C=C1C(=O)OC2/C=C(\CO)CC/C=C(\C=O)C(OC)C(OC(=O)C(C)CC)C12 (stereo unspecified),Potency,[1],inactive
same,Potency,[2],inactive
O=C(O)c1cc(N(Cc2ccc(C3CCCCC3)cc2)C(=O)c2ccc(Oc3ccccc3)cc2)ccc1O,Potency,[1],inactive
same,Potency,[2],inactive
COc1ccc(-c2ccc3c(N4CCOCC4C)nc(N4CCOCC4C)nc3n2)cc1CO (stereo unspecified),Potency,[1],0.0731 µM (active)
same,Potency,[2],0.0731 µM (active)
"CCCCCOc1ccc(-c2ccc(-c3ccc(C(=O)N[C@H]4C[C@@H](O)[C@@H](O)NC(=O)[C@@H]5[C@@H](O)[C@@H](C)CN5C(=O)[C@H]([C@@H](C)O)NC(=O)[C@H]([C@H](O)[C@@H](O)c5ccc(O)cc5)NC(=O)[C@@H]5C[C@@H](O)CN5C(=O)[C@H]([C@@H](C)O)NC4=O)cc3)cc2)cc1 ({pTerphenylCO(4''-OnC5H11)}-[Orn(4R-OH,5R-OH)]T[Hyp][hTyr(3S-OH,4S-OH)]T[Pro(3S-OH,4S-Me)]; lactam 1-C)",Potency,[1],inactive
same,Potency,[2],inactive
Cc1cn2cc(C(=O)N(C)CCO)cc(NC3CCOc4cccc(C)c43)c2n1 (stereo unspecified),Potency,[1],inactive
same,Potency,[2],inactive
C=C1C(=O)OC2CC(C)C(CCC(C)O)=CCC12 (stereo unspecified),Potency,[1],inactive
same,Potency,[2],inactive
C=C1CC[C@@H]2[C@](C)(CO)[C@H](O)CC[C@@]2(C)[C@@H]1C/C=C1/C(=O)OCC1OC(=O)/C(=C/CO)C(O)C[C@@H]1C(=C)CC[C@@H]2[C@](C)(CO)[C@H](O)CC[C@]21C (stereo partly specified),Potency,[1],inactive
same,Potency,[2],inactive
C=C1[C@H]2CC[C@H](C(=O)O)[C@@]23CC[C@H](C3)C1(C)C,Potency,[1],inactive
same,Potency,[2],inactive
COC1=CC(=O)C=C(C)C12Oc1c(Cl)c(OC)cc(OC)c1C2=O (stereo unspecified),Potency,[1],inactive
same,Potency,[2],inactive
C=C1C(=O)OC2/C=C(\CO)CC/C=C(\C=O)C(O)C(OC(=O)C(C)CC)C12 (stereo unspecified),Potency,[1],inactive
same,Potency,[2],inactive
COc1cc(C(C)=O)c(OC)c2c1OC(C)(C)C=C2,Potency,[1],inactive
same,Potency,[2],inactive
O=c1cc(N2CCN(c3cccc(C(F)(F)F)c3)CC2)[nH]c(=O)n1C1CCCCC1,Potency,[1],inactive
same,Potency,[2],inactive
COc1ccc2[nH]c(=O)c3c(c2c1)OC(C)(C)C=C3,Potency,[1],inactive
same,Potency,[2],inactive
CC1(C)C2CCC(CO[C@@H]3O[C@H](CO[C@@H]4OC[C@](O)(CO)[C@H]4O)[C@@H](O)[C@H](O)[C@H]3O)C1C2 (stereo partly specified),Potency,[1],inactive
same,Potency,[2],inactive
Cc1[nH]c2ccccc2c1CCNC(=O)c1cccs1,Potency,[1],inactive
same,Potency,[2],inactive
CCOc1ccc(-n2c(C(C)N(Cc3cccnc3)C(=O)Cc3ccc(F)c(C(F)(F)F)c3)nc3ncccc3c2=O)cc1 (stereo unspecified),Potency,[1],inactive
same,Potency,[2],inactive
O=C1NC(=O)C(c2cnc3ccccn23)=C1c1cn2c3c(cc(F)cc13)CN(C(=O)N1CCCCC1)CC2,Potency,[1],5.8 µM (active)
same,Potency,[2],16.4 µM (active)
C=CCCN1CCC2(CC1)CN(C(=O)c1c(F)cccc1F)c1ccc(Cl)cc12,Potency,[1],inactive
same,Potency,[2],inactive
CC/C(C)=C/C(=O)OC1C(OC2(C)CCC3C(C4C(C)CCC42)C3(C)C)OC(C)C(O)C1O (stereo unspecified),Potency,[1],inactive
same,Potency,[2],inactive
C=CC(=O)Nc1cccc(Nc2nc(Nc3ccc(OCCOC)cc3)ncc2F)c1,Potency,[1],11.6 µM (active)
same,Potency,[2],7.31 µM (active)
O=C(c1cc(Cc2n[nH]c(=O)c3ccccc23)ccc1F)N1CCCNCC1,Potency,[1],inactive
same,Potency,[2],inactive
COc1cc2ncc(-c3ccccc3)nc2cc1OC,Potency,[1],7.31 µM (active)
same,Potency,[2],8.2 µM (active)
CC(=O)C=C=C1C(C)(C)CC(O)CC1(C)O[C@@H]1O[C@H](CO[C@H]2OC[C@](O)(CO)[C@H]2O)[C@@H](O)[C@H](O)[C@H]1O (stereo partly specified),Potency,[1],inactive
same,Potency,[2],inactive
O=C(O)CCc1nccc2c1[nH]c1ccccc12,Potency,[1],inactive
same,Potency,[2],inactive
COc1cccc(CN(C(=O)CC(C)(C)C)[C@H]2C[C@H](C(=O)N3CCNCC3)N(Cc3ccc4c(c3)OCO4)C2)c1,Potency,[1],inactive
same,Potency,[2],inactive
COc1c(C(C)C)c(O)c(O)c2c1C(OC)[C@H]1OC(=O)[C@@]23CCCC(C)(C)[C@H]13 (stereo partly specified),Potency,[1],inactive
same,Potency,[2],inactive
CNc1nc(Nc2ccc(C(=O)N3CCOCC3)cc2OC)nc2[nH]cc(Cl)c12,Potency,[1],7.31 µM (active)
same,Potency,[2],5.8 µM (active)
